# Results reported in PubChem BioAssay.
# Active and inactive are the calls of the source. Unless noted, how the calls were made is not given here.
# Tests used:
# [1] = compounds altering circadian rhythm period length – cell-based, LOPAC library, luminescence reporter (AID 2774); conditions: circadian reporter cells, at 7 µM, actives lie on both sides;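 further: values are relative to mean of DMSO wells on each plate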
# [2] = tested on: Aerobactin synthetase IucA (Klebsiella pneumoniae); test: inhibition of K. pneumoniae IucA enzyme – biochemical, Tocris library, absorbance (AID 1345561); conditions: purified IucA enzyme assay, absorbance (OD) read-out; stronger effect = lower value;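 tested at 8 µM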;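 further: 100% = enzyme without compound and 0% = no enzyme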
# [3] = viability loss with induced miR-34 in A549 – imaging, A549 dox-inducible miR-34, nuclei and caspase counts, primary screen (AID 1347080;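 active means compounds whose cell count with miR-34 switched on is under 0.7 times the count with it off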); conditions: A549 miR-34 inducible, Hoechst nuclei count, 48 h
# [4] = galactose survival enhancers in mitochondrial complex I cybrids – cell-based, galactose medium, ATP luminescence, primary screen (AID 1645843;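 active means z-score of at least 1.8 in each of two replicates, scored against plate mean and spread of sample wells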;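 further: positive z means more ATP and so rescue of galactose-driven cybrid death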); conditions: complex I mutant cybrid cells, 72 h, stronger effect = higher value
# [5] = P. berghei load reduction in hepatocytes – cell-based, HepG2, luciferase luminescence, HepG2 viability, primary screen (AID 624349; in the data active means parasite load remaining mostly below about 12%, no sharp cut-off; inactive means mostly above about 10%;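 further: 100% = mean of DMSO negative control wells on the same plate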); conditions: P. berghei liver stage in HepG2, luciferase luminescence, concentration not given here; parasite load remaining: stronger effect = lower value; viability: measured here: HepG2 viability without parasites
# [6] = compounds altering viability of human ES cells (AID 493140); conditions: human embryonic stem cell survival screen; stronger effect = higher value;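 further: cells exposed to compounds for four days before counting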
# [7] = stronger effect = lower value, cell number ratio, induced over uninduced
# [8] = measured here: relative caspase fold change +Dox/-Dox
# [9] = measured here: total cells with miR-34 induction, stronger effect = lower value
# [10] = measured here: total cells without miR-34 induction
Compound,period change [1],remaining activity [2],"fold change [3, 7]","fold change [3, 8]","cell count [3, 9]","cell count [3, 10]",z-score [4],parasite load remaining [5],viability [5],survival [6]
CC(C)C1C2CCC(C2)C1N (configuration not stated),-0.025 h (inactive),119% (inactive),0.973 (inactive),0.597,9360,9620,-0.42 (inactive),–,–,–
O=C1NC(=O)c2cc(Nc3ccc(F)cc3)c(Nc3ccc(F)cc3)cc21,–,103% (inactive),1.25 (inactive),0.934,3220,2570,-0.645 (inactive),41.4% (inactive),70.7%,–
CCCCC(=O)NCCc1c(Cc2ccccc2)[nH]c2ccccc12,–,108% (inactive),0.933 (inactive),0.702,6310,6770,0.26 (inactive),–,–,–
COc1ccc2[nH]c(I)c(CCNC(C)=O)c2c1,-0.075 h (inactive),98.4% (inactive),0.928 (inactive),0.922,8770,9460,0.09 (inactive),–,–,–
CC[C@H](CO)Nc1nc(NCc2ccc(-c3ccccn3)cc2)c2ncn(C(C)C)c2n1,–,108% (inactive),1.16 (inactive),0.699,1900,1650,-0.89 (inactive),135% (inactive),85.7%,–
COC(=O)/C=C/c1cc(O)ccc1O,–,98.4% (inactive),0.869 (inactive),0.871,8110,9340,-1.21 (inactive),–,–,85.3 (inactive)
COc1cc2c(cc1C(F)(F)F)N(C(=O)Nc1cc(F)cc(-c3cccnc3)c1)CC2,0.195 h (inactive),97.1% (inactive),0.848 (inactive),0.948,5790,6820,-0.61 (inactive),–,–,–
CCOC(=O)C1=C(C)NC(c2ccccc2)=C(C(=O)OCc2ccc([N+](=O)[O-])cc2)C1C#Cc1ccccc1 (configuration not stated),–,124% (inactive),0.924 (inactive),0.543,7910,8560,0.3 (inactive),–,–,–
CC(C)[C@H](CO)Nc1nc(Nc2cc(N)cc(Cl)c2)c2ncn(C(C)C)c2n1,–,103% (inactive),1.06 (inactive),1.14,1230,1160,-0.555 (inactive),38.5% (inactive),101%,–
O=C(O)/C=C1\CCCc2ccccc2C1O (configuration not stated),–,103% (inactive),0.917 (inactive),0.874,8860,9660,-0.145 (inactive),–,–,–
Nc1ccc(-c2cccc3c(=O)cc(N4CCOCC4)oc23)cc1,–,104% (inactive),0.901 (inactive),1.45,3870,4300,4.44 (active),43.6% (inactive),83.4%,–
COC(=O)c1c(-c2cc(OC)c(OC)c(OC)c2)c2ccnc(OCc3ncccn3)c2c(=O)n1Cc1ccnc(C)c1,0.03 h (inactive),117% (inactive),0.972 (inactive),0.845,8000,8240,-0.06 (inactive),–,–,–
COc1ccccc1C1(O)CCN(CCCn2c3ccccc3c3ccccc32)CC1,–,91.1% (inactive),0.694 (active),1.55,323,466,-0.705 (inactive),–,–,–
O=C(O)c1ccc(/C=C2/SC(=S)N(c3cccc(C(F)(F)F)c3)C2=O)cc1,–,83.1% (inactive),0.837 (inactive),1.71,8080,9650,-0.215 (inactive),–,–,–
